The values below come from PubChem BioAssay.

The source made the active and inactive calls. Unless noted, the rule behind the calls is not given here.

Assay [1] relates to Wnt5a (protein binding on small-molecule microarray). Briefly: small molecules binding Wnt5a protein – biophysical, small-molecule microarray, 635/667 nm fluorescence, primary screen (AID 1142).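 Note: fluorescence read at 667 nm with signal to noise per printed feature.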 The following applies: 635 nm fluorescence, higher = more signal.
The nature of assay [2]: ATP-based viability of Huh7 replicon cells – cell-based, CellTiter-Glo luminescence, basal, 48 h, cytotoxicity control for HCV replication inhibitor project, primary screen (AID 1143).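 Note: Huh7 hepatoma cells carrying a hepatitis C replication reporter with no stimulus; test concentration not given here.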 The following applies: higher = more signal, called active from +8 up or from −8 down.
Assay [3] in a line: Pseudomonas biofilm growth suppression – PAO1 strain, BacTiter-Glo luminescence, LB-PBS, primary screen (AID 1144). The note with it: P. aeruginosa PAO1 biofilm, 12 h, higher = more signal.
Assay [4] is described as follows: basal CRE-LacZ reporter activity in PC12 – cell-based, unstimulated, primary screen (AID 1145). The following applies: no forskolin, luminescence, 4.5 h, higher = more signal, called active from +8 up or from −8 down.
The nature of assay [5]: forskolin-driven CRE-LacZ activity in PC12 – cell-based, CRE-LacZ reporter, forskolin-stimulated, primary screen (AID 1146).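 Note: PC12 cells with 6xCRE LacZ reporter stimulated by forskolin 10 µM; beta-galactosidase reporter signal reflecting CREB driven transcription.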 The following applies: luminescence, 4.5 h, higher = more signal, called active from +8 up or from −8 down.
Assay [6] has as its target Streptavidin (Streptomyces avidinii) (UniProt P22629). Kind of assay: compounds binding control protein streptavidin – biophysical, small-molecule microarray, 635/667 nm fluorescence, artefact control for SMM compound annotation, primary screen (AID 1147).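 Note: signal reflects streptavidin binding to arrayed compounds as a control protein.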 The following applies: higher = more signal.
A short description of assay [7]: probe aInhba binding on compound microarray – biochemical, small-molecule microarray, 635/667 nm fluorescence, primary screen (AID 1148).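 Note: score merges 667nm spot fluorescence with signal-to-noise for antibody binding to printed compounds.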 The note with it: higher = more signal.
Assay [8] deals with Torsin-1A (Homo sapiens) (UniProt O14656). Kind of assay: TOR1A wild-type binding on microarray – cell lysate, small-molecule microarray, lysate, 635/667 nm, primary screen (AID 1149). The following applies: COS7 hTOR1A-WT lysate, 635 nm fluorescence, higher = more signal.
For assay [9] the target is unchanged. Briefly: torsin A mutant lysate binding on microarrays – cell lysate, small-molecule microarray, COS7 lysate, 635/667 nm fluorescence, primary screen (AID 1150).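 Note: score pools 667 nm emission and signal to noise measuring lysate protein binding.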 The following applies: COS7 hTOR1A mutant lysate, 635 nm fluorescence, higher = more signal.
Assay [10] has as its system Sonic hedgehog protein (Shh). Briefly: Sonic hedgehog microarray binding compounds – biochemical, small-molecule microarray, 635/667 nm fluorescence, primary screen (AID 1151).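 Note: Shh protein binding to compounds spotted on small-molecule microarray slides; score combines spot fluorescence intensity with signal-to-noise across triplicate slides.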 The following applies: 635 nm fluorescence, higher = more signal.
Assay [11] in a line: optical density shifts of acrAB sulA E. coli – strain DRC41, OD650, 48 h, E. coli filamentation inducer project, primary screen (AID 1152).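 Note: E. coli MC1000 strain DRC41 lacking acrAB efflux pump and sulA.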 The following applies: higher = more signal, called active from +8 up or from −8 down.
Assay [12] can be described thus: probe aLefty1 binding on compound microarray – biochemical, small-molecule microarray, 635/667 nm fluorescence, primary screen (AID 1153).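 Note: score merges spot fluorescence with signal-to-noise ratio from the scanned slide images.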 The note with it: higher = more signal.
Assay [13] can be described thus: plasmodial surface anion channel blockers, osmotic lysis – cell-based, P. falciparum Indochina, OD700, 1 h, primary screen (AID 1154). The following applies: P. falciparum Indochina infected RBC osmotic lysis, higher = more signal, called active from +8 up or from −8 down.
The nature of assay [14]: plasmodial surface anion channel blockers, osmotic lysis – cell-based, P. falciparum Indochina, OD700, 2 h, primary screen (AID 1155).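 Note: lysis reports solute entry through the parasite surface anion channel PSAC.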 The following applies: P. falciparum Indochina infected erythrocytes, higher = more signal, called active from +8 up or from −8 down.
Assay [15] is described as follows: changes in parasitized red cell lysis, either direction – P. falciparum Indochina, OD700, 3 h, PSAC antagonist project, primary screen (AID 1156). The following applies: P. falciparum-infected erythrocytes, osmotic lysis, higher = more signal, called active from +8 up or from −8 down.
The nature of assay [16]: plasmodial surface anion channel blockers, osmotic lysis – cell-based, P. falciparum Indochina, OD700, 18 h, primary screen (AID 1157). The following applies: P. falciparum Indochina infected erythrocytes, osmotic lysis OD700, 18 h; higher = more signal, called active from +8 up or from −8 down.
The nature of assay [17]: S6 kinase pathway phospho-S6 level changes – cell-based, A549, cytoblot, luminescence, serum-stimulated, primary screen (AID 1158).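 Note: serum-stimulated A549 lung adenocarcinoma cells; signal is phosphorylated S6 detected by cytoblot immunostaining with HRP secondary.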 The following applies: 5 h, higher = more signal.
Assay [18] concerns the target NADPH oxidase 2 (Homo sapiens) (UniProt P04839). Briefly: compounds shifting NOX2 Amplex Red fluorescence – cell-based, HEK293-NOX2, PMA-stimulated, NOX inhibitor project, primary screen (AID 1159). Note: test concentration not given here. The note with it: 45 min, higher = more signal, called active from +8 up or from −8 down.
The target of assay [19] is NADPH oxidase 4 (Homo sapiens) (UniProt Q9NPH5). Briefly: compounds shifting NOX4 Amplex Red fluorescence – cell-based, HEK293-NOX4, tetracycline-induced, NOX inhibitor project, primary screen (AID 1160). The following applies: HEK293-NOX4, Amplex Red H2O2 fluorescence, 45 min; higher = more signal, called active from +8 up or from −8 down.
Assay [20] addresses NADPH oxidase 5 (Homo sapiens) (UniProt Q96PH1). Kind of assay: compounds shifting NOX5 Amplex Red fluorescence – cell-based, HEK293-NOX5, NOX inhibitor project, primary screen (AID 1161). The following applies: HEK293-NOX5, ionomycin, 45 min, higher = more signal.

Chain of NADPH oxidase 4 (Homo sapiens) (Q9NPH5 whole entry, looked up): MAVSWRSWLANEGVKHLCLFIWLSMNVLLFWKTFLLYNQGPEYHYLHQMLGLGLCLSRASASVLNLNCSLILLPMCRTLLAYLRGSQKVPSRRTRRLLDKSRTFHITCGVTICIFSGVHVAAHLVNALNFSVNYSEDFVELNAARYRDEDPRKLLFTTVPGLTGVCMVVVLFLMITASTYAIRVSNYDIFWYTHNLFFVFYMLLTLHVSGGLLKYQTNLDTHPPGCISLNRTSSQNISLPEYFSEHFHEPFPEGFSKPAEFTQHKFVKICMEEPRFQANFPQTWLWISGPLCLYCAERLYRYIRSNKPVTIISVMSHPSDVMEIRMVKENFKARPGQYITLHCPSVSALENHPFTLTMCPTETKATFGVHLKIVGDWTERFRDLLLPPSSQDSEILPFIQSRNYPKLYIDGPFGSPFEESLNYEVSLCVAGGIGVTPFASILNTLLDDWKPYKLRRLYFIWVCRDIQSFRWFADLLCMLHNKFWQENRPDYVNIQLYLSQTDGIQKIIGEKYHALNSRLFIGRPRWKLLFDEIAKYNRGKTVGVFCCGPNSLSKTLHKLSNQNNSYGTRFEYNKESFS
Chain of Streptavidin (Streptomyces avidinii) (P22629 whole entry, looked up): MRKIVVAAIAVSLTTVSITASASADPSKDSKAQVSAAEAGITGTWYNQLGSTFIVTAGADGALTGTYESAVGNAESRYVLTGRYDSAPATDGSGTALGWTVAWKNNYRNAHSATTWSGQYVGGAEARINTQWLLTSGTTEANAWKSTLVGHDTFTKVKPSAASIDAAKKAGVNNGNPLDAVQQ
Chain of NADPH oxidase 2 (Homo sapiens) (P04839 whole entry, looked up): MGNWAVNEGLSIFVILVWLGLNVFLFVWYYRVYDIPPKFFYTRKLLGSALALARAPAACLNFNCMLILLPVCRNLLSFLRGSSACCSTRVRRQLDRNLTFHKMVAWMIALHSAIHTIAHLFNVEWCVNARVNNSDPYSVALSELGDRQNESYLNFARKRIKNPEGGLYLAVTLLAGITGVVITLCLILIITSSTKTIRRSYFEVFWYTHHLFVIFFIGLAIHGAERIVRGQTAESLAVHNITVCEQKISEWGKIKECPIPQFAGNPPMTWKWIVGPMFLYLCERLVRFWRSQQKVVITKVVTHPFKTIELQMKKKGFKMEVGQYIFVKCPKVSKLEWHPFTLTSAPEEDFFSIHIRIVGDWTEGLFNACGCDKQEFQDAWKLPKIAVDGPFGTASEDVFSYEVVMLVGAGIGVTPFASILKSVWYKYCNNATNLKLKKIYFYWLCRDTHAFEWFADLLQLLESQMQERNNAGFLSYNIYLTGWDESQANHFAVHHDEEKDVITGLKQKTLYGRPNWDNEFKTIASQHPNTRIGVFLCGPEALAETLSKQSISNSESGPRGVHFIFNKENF
Chain of Torsin-1A (Homo sapiens) (O14656 whole entry, looked up): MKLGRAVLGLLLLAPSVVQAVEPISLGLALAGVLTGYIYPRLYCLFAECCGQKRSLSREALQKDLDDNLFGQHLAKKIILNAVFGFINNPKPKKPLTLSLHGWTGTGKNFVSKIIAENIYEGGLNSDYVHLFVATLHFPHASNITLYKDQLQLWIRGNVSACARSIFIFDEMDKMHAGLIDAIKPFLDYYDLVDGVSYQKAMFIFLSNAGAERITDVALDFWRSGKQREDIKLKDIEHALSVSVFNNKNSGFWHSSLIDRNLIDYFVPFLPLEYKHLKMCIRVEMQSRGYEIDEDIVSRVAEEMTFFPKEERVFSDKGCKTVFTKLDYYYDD
Chain of NADPH oxidase 5 (Homo sapiens) (Q96PH1 whole entry, looked up): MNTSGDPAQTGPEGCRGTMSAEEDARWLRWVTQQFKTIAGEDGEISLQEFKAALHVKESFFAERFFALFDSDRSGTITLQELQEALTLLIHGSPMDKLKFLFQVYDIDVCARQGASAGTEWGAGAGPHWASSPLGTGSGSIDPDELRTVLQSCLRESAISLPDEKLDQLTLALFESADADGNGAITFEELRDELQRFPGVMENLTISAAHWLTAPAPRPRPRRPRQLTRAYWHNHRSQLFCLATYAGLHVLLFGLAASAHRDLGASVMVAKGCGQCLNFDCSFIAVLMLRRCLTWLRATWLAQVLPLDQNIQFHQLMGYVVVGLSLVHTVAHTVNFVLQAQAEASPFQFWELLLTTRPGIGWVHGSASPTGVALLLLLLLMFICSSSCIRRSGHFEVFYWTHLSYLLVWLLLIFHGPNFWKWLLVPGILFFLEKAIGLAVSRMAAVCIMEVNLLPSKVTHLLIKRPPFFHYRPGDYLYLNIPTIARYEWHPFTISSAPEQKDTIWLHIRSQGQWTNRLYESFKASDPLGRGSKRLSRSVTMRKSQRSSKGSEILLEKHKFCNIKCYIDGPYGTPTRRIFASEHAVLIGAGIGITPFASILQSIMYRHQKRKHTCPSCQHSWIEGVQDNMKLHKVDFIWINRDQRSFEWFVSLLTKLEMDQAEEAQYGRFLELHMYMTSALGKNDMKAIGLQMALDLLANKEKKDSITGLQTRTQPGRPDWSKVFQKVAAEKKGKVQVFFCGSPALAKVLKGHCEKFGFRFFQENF

For `COc1ccc(C#Cc2ccc3c(c2)[C@]2(C(=O)N3)[C@H](c3ccccc3OCCO)N3[C@H](c4ccccc4)[C@H](c4ccccc4)OC(=O)[C@H]3[C@@H]2C(=O)Nc2nc3ccccc3s2)cc1`, the composite z-score stood at 0.469 in [1]; 1.09 in assay [6]; 1.06 in assay [7]; 0.0821 with Torsin-1A (Homo sapiens) [8]; 0.479 in the assay with Torsin-1A (Homo sapiens) [9]; 1.52 in [10]. In addition, the composite z-score in [12] stood at 1.78. The z-score in assay [2] is -1.62 (inactive); in assay [3], -0.726 (inactive); in assay [4], -1.28 (inactive); in [5], -1.38 (inactive); in [11], -0.89 (inactive); in assay [13] it was 1.35 (inactive). Further, the z-score in assay [14] was 1.67 (inactive); in assay [15], 1.46 (inactive); in assay [16], 0.457 (inactive); in assay [17] it was -0.0333; in [18], -1.26 (inactive); in assay [19] it was -0.977 (inactive). The z-score in [20] is -4.34.
`[N-]=[N+]=NCc1ccccc1C[C@]1(C(=O)N2CCCCC2)N=C(c2ccc(OCCCO)cc2)O[C@H]1c1ccccc1N=[N+]=[N-]`: the composite z-score is 0.0151 in assay [1]; 1.46 in [6]; 0.127 in assay [7]; 0.333 in the assay with Torsin-1A (Homo sapiens) [8]; 1.03 with Torsin-1A (Homo sapiens) [9]; -0.27 in [10]. The compound also gave a composite z-score in assay [12] of 0.286. The z-score was -5.01 (inactive) in assay [2]; -0.799 (inactive) in [3]; -0.333 (inactive) in [4]; -1.69 (inactive) in assay [5]; -0.365 (inactive) in assay [11]; 30.8 (active) in assay [13]. The z-score is 26.5 (active) in assay [14]; 3.55 (inactive) in assay [15]; 6.26 (inactive) in assay [16]; 1.9 in assay [17]; -2.45 (inactive) in [18]; 0.306 (inactive) in assay [19]. In [20], the z-score was -2.97.
With `C=C[C@H](C)[C@@H](OC(=O)Nc1ccc(OC)cc1)c1ccc(O)c2ccccc12`, the composite z-score was 0.198 in assay [1]; -0.387 in [6]; -0.206 in assay [7]; 0.308 in the assay with Torsin-1A (Homo sapiens) [8]; 0.422 in the assay with Torsin-1A (Homo sapiens) [9]; 1.36 in [10]. This compound also showed a composite z-score in assay [12] of 0.0903. In addition, the z-score in assay [2] was -6 (inactive); in [3] it was -0.899 (inactive); in assay [4], 0.804 (inactive); in assay [5], 0.819 (inactive); in assay [11] it was -0.368 (inactive); in [13], 3.54 (inactive). In addition, the z-score in [14] is 0.265 (inactive); in [15] it was -0.122 (inactive); in assay [16], 0.132 (inactive); in [17] it was -0.751; in assay [18] it was -5.53 (inactive); in [19], -1.89 (inactive). Besides, the z-score in [20] is -0.55.
For `C=CCNC(=O)[C@H]1[C@@H]2C(=O)O[C@@H](c3ccccc3)[C@@H](c3ccccc3)N2[C@@H](c2ccccc2OCCO)[C@]12C(=O)Nc1ccc(C#CCCO)cc12`, the composite z-score in assay [1] was 0.805; in assay [6] it was -0.378; in assay [7] it was -0.0944; in the assay with Torsin-1A (Homo sapiens) [8], -0.897; with Torsin-1A (Homo sapiens) [9], -0.202; in assay [10], -0.322. In [12], this compound returned a composite z-score of -0.133. Further, the z-score in assay [2] was -3.21 (inactive); in [3] it was 0.481 (inactive); in [4], -0.141 (inactive); in assay [5] it was 4.71 (inactive); in [11], -0.849 (inactive); in assay [13], 9.4 (active). The z-score was 1.75 (inactive) in assay [14]; -0.56 (inactive) in [15]; 0.982 (inactive) in assay [16]; 0.0418 in [17]; 1.76 (inactive) in [18]; -0.546 (inactive) in assay [19]. Moreover, the z-score in [20] turned out to be 1.93.
As for `C=CCC(OC(C)=O)[C@@H]1[C@@H](N(Cc2cc3ccccc3o2)C(=O)c2cccc3ccccc23)c2cc(OCCCO)ccc2N1C(=O)c1ccc(-c2ccccc2)cc1` (stereo not given in full), the composite z-score in assay [1] was 0.15; in assay [6], 0.111; in assay [7], -0.196; with Torsin-1A (Homo sapiens) [8], 0.736; in the assay with Torsin-1A (Homo sapiens) [9] it was 0.223; in assay [10], 0.464. Further, the composite z-score in [12] amounted to 0.0341. Moreover, the z-score in assay [2] is -1.82 (inactive); in assay [3], 0.861 (inactive); in assay [4] it was 1.38 (inactive); in assay [5] it was -0.654 (inactive); in [11], 1.45 (inactive); in assay [13], 1.01 (inactive). In addition, the z-score in [14] was 0.0907 (inactive); in assay [15] it was 0.358 (inactive); in [16], 0.554 (inactive); in assay [17], 0.332; in assay [18], 0.52 (inactive); in assay [19], -1.87 (inactive). Further, the z-score in [20] was -2.43.
